Experimental data: paper PMC8159961, “Exploring protein hotspots by optimized fragment pharmacophores” (Nature Communications, 2021)
Values without a mark were called inactive. No rule for the calls is given here.

Molecular target: 5-HT1A receptor (human, UniProt P08908)
Test: primary screen, binary call; higher = more effect of the substance
Design: hit call from the mean of at least two separate experiments
Conditions: 10 µM
Description: GPCR radioligand binding assays were performed in HEK293 cells with stable expression of human 5-HT1A, 5-HT6, and 5-HT7b receptors (prepared with the use of Lipofectamine 2000). Non-specific binding was defined with 10 µM of 5-HT in 5-HT1AR and 5-HT7R binding experiments, whereas 10 µM of mianserin was used in 5-HT6R assays, respectively. Each compound was tested at 10 µM concentration. Results were expressed as means of at least two separate experiments.

Chain of 5-HT1A receptor (P08908 whole entry, looked up): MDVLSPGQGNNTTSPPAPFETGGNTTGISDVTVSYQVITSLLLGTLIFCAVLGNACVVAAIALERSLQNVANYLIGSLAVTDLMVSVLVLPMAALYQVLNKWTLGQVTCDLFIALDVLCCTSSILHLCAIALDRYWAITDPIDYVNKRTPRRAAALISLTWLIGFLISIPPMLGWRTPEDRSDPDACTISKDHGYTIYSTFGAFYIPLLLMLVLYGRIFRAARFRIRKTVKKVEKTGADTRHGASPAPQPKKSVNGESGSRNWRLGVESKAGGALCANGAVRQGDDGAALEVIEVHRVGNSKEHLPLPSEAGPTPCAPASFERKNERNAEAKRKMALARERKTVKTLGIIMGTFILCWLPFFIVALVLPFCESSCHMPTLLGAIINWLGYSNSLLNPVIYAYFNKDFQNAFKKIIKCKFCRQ

| SMILES | 5-HT1 |
| --- | --- |
| Cc1ccc(-c2ccc(O)cc2)cc1 | 0 |
| CCN(CC)c1cccc(C)c1 | 0 |
| c1ccc(Nc2nncs2)cc1 | 0 |
| O=C(O)c1cnc(-c2ccccc2)s1 | 0 |
| N#Cc1ccc(C(=O)N2CCOCC2)cc1 | 0 |
| Cn1c(CO)nc2ccccc21 | 0 |
| Cc1cnc(C(F)(F)F)cn1 | 0 |
| NC1CCc2ccccc21 (stereo not shown) | 0 |
| CN1CC(=O)NC1=O | 0 |
| Cc1cc(N)no1 | 0 |
| O=C(c1ccncc1)N1CCNCC1 | 0 |
| CC1(C)OC(=O)c2cc(Br)c(O)cc2O1 | 0 |
| Cc1cc(C)c2c(=O)[nH]n(C)c2n1 | 0 |
| CC(=O)c1sc(-c2ccc(O)cc2)nc1C | 0 |
| CC(=O)c1ccc2c(c1)CNCC2 | 0 |
| NCC1(c2ccccc2)CCOCC1 | 0 |
| O=C1CCN(c2ccncc2)CC1 | 0 |
| O=C(c1ccccc1)N1CCC(CO)CC1 | 0 |
| Oc1ccc(-n2cncn2)cc1 | 0 |
| COc1ccccc1CC1CCNCC1.Cl | 1 (active) |

| SMILES | 5-HT1 |
| --- | --- |
| NC(=O)N1CCC(C(=O)O)CC1 | 0 |
| CN(C)c1cc(CN)ccn1 | 0 |
| Brc1ccc(-c2ccon2)cc1 | 0 |
| O=C(O)C1CCN(c2ncccn2)CC1 | 0 |
| COc1cccc(NC2=NCCCCC2)c1 | 0 |
| CCc1nccn1CC(=O)O | 0 |
| O=C(CN1CCNCC1)c1ccccc1 | 0 |
| CS(=O)(=O)c1ccc(OC(F)(F)F)cc1 | 0 |
| Cn1c(N)nc2ccccc21 | 0 |
| FC1(F)CNCC(F)(F)O1 | 0 |
| c1cnc2c(c1)NCCC2 | 0 |
| O=c1[nH]c2c(s1)CCC2 | 0 |
| CC1CCc2sc(C(=O)O)cc2C1 (stereo not shown) | 0 |
| CS(=O)(=O)Nc1ccc(C(=O)O)cc1 | 0 |
| Nc1ccc(SC(F)F)cc1 | 0 |
| O=C(c1ccccc1F)N1CCNCC1 | 0 |
| N#Cc1ccc2ncsc2c1 | 0 |
| O=C(O)c1cccc(Nc2ncccn2)c1 | 0 |
| N[C@H]1c2ccccc2C[C@H]1CO | 0 |
| O=C1CSC(Nc2ccc(F)cc2)=N1 | 0 |
